Source: PubChem BioAssay (Tox21)
Results filed as inconclusive are left out. A number with no mark means an inactive call. Calls of active or inactive are those of the source. Calls follow the shape of the dose curve; as a rule, active = well fitted inhibition curve with a large enough effect in the signal ratio in the repeat runs (not every such curve was filed as active); inconclusive = weak or mixed curves, or effect the other way; inactive = no such curve, though single readings can be large or run the other way; the % refers to the signal ratio.

target: Glucocorticoid receptor (Homo sapiens) (UniProt P04150); assay: qHTS assay to identify small molecule antagonists of the glucocorticoid receptor (GR) signaling pathway (AID 720692); details: GR-bla HeLa, beta-lactamase FRET ratio, dexamethasone-stimulated, 18 h; series mostly up to 58.5 µM; activity change, negative = inhibition: at the top concentration
How it was run: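 Antagonism was scored as loss of dexamethasone-driven (5 nM final) reporter signal in HeLa cells bearing a glucocorticoid response element–beta-lactamase construct, after 18 h compound exposure at 37 C and 2 h FRET substrate loading.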
% is scaled to controls: 0 for no effect and ±100 for the full control effect; potency is read from the fitted curve at half-maximal effect.

Glucocorticoid receptor (Homo sapiens), sequence (P04150 whole entry, looked up): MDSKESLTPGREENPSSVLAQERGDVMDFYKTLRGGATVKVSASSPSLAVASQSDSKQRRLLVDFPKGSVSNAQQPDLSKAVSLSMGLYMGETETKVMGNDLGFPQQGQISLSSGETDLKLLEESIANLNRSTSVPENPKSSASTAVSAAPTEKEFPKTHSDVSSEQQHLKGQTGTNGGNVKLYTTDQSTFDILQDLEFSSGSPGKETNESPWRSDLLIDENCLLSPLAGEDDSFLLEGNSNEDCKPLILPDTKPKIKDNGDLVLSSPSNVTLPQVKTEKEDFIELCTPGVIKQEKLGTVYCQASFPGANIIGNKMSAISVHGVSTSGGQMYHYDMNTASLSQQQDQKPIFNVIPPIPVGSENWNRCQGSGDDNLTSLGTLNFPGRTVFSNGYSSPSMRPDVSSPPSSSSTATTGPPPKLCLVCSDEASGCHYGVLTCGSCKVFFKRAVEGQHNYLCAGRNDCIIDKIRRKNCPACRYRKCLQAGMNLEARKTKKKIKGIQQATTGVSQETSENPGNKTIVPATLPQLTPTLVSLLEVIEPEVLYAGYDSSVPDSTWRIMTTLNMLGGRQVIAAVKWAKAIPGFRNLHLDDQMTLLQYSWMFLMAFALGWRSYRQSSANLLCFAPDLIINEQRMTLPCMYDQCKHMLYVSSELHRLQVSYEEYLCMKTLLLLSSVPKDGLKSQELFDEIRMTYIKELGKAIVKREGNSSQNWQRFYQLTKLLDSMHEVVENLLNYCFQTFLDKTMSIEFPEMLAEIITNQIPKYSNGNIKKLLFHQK

Row | Structure (SMILES) | activity change, negative = inhibition | Potency
1 | C=C(C)C(=O)OCCC(F)(F)C(F)(F)C(F)(F)C(F)(F)C(F)(F)C(F)(F)F | 2.05% | –
2 | Cc1ccc(NC(=O)N(C)C)cc1NC(=O)N(C)C | 0.154% | –
3 | N[C@@H](Cc1cc(I)c(O)c(I)c1)C(=O)O | 5.98% | –
4 | CCC(C)(C)C(=O)O | -10.4% | –
5 | C[C@@H]1[C@H](O)[C@@H](C)/C=C/C=C\C=C\C=C\C=C\C=C\C=C\[C@H](O[C@@H]2O[C@H](C)[C@@H](O)[C@H](N)[C@@H]2O)C[C@@H]2O[C@](O)(C[C@@H](O)C[C@@H](O)[C@H](O)CC[C@@H](O)C[C@@H](O)CC(=O)O[C@H]1C)C[C@H](O)[C@H]2C(=O)O (stereo in doubt) | – | 49 µM (active)
6 | COc1cc(C(C)=O)ccc1OCCCN1CCC(c2noc3cc(F)ccc23)CC1 | 5.08% | –
7 | CC(C)(C)NCC(O)COc1cccc2c1C[C@H](O)[C@H](O)C2 (stereo not given in full) | 15.8% [at 27 µM] | –
8 | Nc1ccn([C@H]2CS[C@@H](CO)O2)c(=O)n1 | – | inactive
9 | Cc1cc([N+](=O)[O-])ccc1N | 9.03% | –
10 | O=C1OC(=O)c2c(Br)c(Br)c(Br)c(Br)c21 | -12.3% | –
11 | Oc1ccc2c(c1)Cc1ccccc1-2 | – | 19.5 µM (active)
12 | CC(C(=O)O)c1ccc(C(=O)c2cccs2)cc1 (stereo not given) | -10.2% [at 27 µM] | –
13 | CC(=O)N[C@@H](Cc1ccc(O)cc1)C(=O)O | -6.23% | –
14 | CCCCCCCC(=O)OCCCCCC | -5.94% | –
15 | CCC(Cl)CC(Cl)C(Cl)C(Cl)C(Cl)C(C)Cl (stereo not given) | -10.1% [at 15.1 µM] | –
16 | CCSC(=O)N(CC)CC | -6.53% | –
17 | COc1ccc(C2C(=O)c3ccccc3C2=O)cc1 | 6.32% | –
18 | CCCCCCCC/C=C\CCCCCCCC(=O)OCCO | – | 57.8 µM (active)
19 | CCCCCc1ccco1 | – | 31.9 µM (active)
20 | CC(=O)OCC(C)C | -18.9% | –
